HTT aggregate: qHTS Multiplex Assay to Identify Dual Action Probes in a Cell Model of Huntington: Aggregate Formation (GFP); hit rate 1.1% among 220,000; Potency, µM (series often up to 46.1 µM), for inactives: at the top dose activity change, negative = inhibition, actives largely listed as inhibitors; PC12 HttQ103-GFP aggregates, Acumen cytometry, 40 h; note: potency is the fitted concentration of half-maximal effect; % is set by controls: 0 for no effect and ±100 for the full control effect; nearly all actives have a fitted effect of over 60% in size
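PC12/HTTQ103-GFP, ecdysone-inducible; teb 100 nM; cpd qHTS titration; GFP aggregates read on laser cytometer, Ex 488/Em 500-530 nm.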
LMNA splice mod: qHTS Assay for Modulators of Lamin A Splicing. HeLa LMNA splicing GFP/RFP minigene ratio, 48 h. Potency, µM (series often up to 46.1 µM), without a hit: at the highest dose ratio change, negative = inhibition, most hits filed as inhibitors. hit rate 0.01% among 200,000. AID 1487, 2009; active = well fitted inhibition curve with a large enough effect in the signal ratio, with a control signal flat, not every such curve was filed as active; inconclusive = small, poorly fitted or top-dose-only effect, or effect the other way, or a change in a side signal; the % refers to the signal ratio; note: potency is the fitted concentration of half-maximal effect; % is set by controls: 0 for no effect and ±100 for the full control effect
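Read-out is the ratio of GFP to DsRed2 object intensity, acquired by 488 nm laser-scanning cytometry on HeLa lamin A-EGFP minigene reporter cells. Compound incubation 48 hrs at 37 °C in Opti-MEM with 2% FBS; DMSO 0.5% final.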
HTT ATP protect: qHTS Multiplex Assay to Identify Dual Action Probes in a Cell Model of Huntington: Cytoprotection (ATP) | PC12 HTT-Q103 induced, cytoprotection, ATP luminescence, 40 h | Potency, µM (series often up to 56.4 µM), without a hit: cytoprotection (ATP increase), usual class: activators | hit rate 0.14% among 230,000 | AID 1471, 2008; note: potency is the fitted concentration of half-maximal effect; % of control where 0% means no effect; nearly all actives have a fitted effect of over 45% in size
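Compounds added alongside 100 nM tebufenozide, which induces toxic Q103 huntingtin exon 1-GFP in stable PC12 cells; surviving cells quantified by luminescent ATP measurement. Medium: phenol red-free DMEM, 5% equine and 5% calf serum.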
MBNL1 CUG block: qHTS Assay for Inhibitors of MBNL1-poly(CUG) RNA binding | TR-FRET MBNL1-His/biotin-(CUG)12 binding, 665/545 ratio | Potency, µM (doses to about 57.5 µM), inactives show at the top dose activity change, negative = inhibition, hits mostly inhibitors | hit rate 0.036% among 280,000; active = well fitted inhibition curve with a large enough effect in the signal ratio, with a control signal flat, not every such curve was filed as active; inconclusive = small, poorly fitted or top-dose-only effect, or effect the other way, or a change in a side signal; inactive = no such curve, though single readings can be large or run the other way; the % refers to the signal ratio; note: potency is the fitted concentration of half-maximal effect; % is set by controls: 0 for no effect and ±100 for the full control effect
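MBNL1-His + Biotin-(CUG)12, cpd titration 92 nM–58 uM; Tb anti-His Ab 0.055 ng/ul, SA-XL665 5 nM (final); 60 min RT; ratiometric 665/545 nm, Ex 340 nm; normalized to buffer and full-complex controls.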
NPSR antag: qHTS Assay for Antagonists of the Neuropeptide S Receptor: cAMP Signal Transduction; Q6W5P4; CHO-NPSR cells, cAMP TR-FRET, antagonist mode; Potency, µM (series often up to 38.3 µM), for the others: top-dose activity change, negative = inhibition, most hits filed as inhibitors; hit rate 1% among 220,000; AID 1461, 2008; note: potency is the fitted concentration of half-maximal effect; % is set by controls: 0 for no effect and ±100 for the full control effect; nearly all actives have a fitted effect of over 50% in size
CBFb-RUNX1 inh: qHTS Assay for Compounds Blocking the Interaction Between CBF-beta and RUNX1 for the Treatment of Acute Myeloid Leukemia | AlphaScreen CBFb-His/RUNX1-biotin binding, biochemical | 230,000 tested, under 10 active | Runt-related transcription factor 1 (Homo sapiens) + Core-binding factor subunit beta … | Potency, µM (series often up to 59.8 µM), for the others: top-dose activity, negative = inhibition, most hits filed as inhibitors; note: % of control where 0% means no effect
Target sequence (Q01196 whole entry, looked up): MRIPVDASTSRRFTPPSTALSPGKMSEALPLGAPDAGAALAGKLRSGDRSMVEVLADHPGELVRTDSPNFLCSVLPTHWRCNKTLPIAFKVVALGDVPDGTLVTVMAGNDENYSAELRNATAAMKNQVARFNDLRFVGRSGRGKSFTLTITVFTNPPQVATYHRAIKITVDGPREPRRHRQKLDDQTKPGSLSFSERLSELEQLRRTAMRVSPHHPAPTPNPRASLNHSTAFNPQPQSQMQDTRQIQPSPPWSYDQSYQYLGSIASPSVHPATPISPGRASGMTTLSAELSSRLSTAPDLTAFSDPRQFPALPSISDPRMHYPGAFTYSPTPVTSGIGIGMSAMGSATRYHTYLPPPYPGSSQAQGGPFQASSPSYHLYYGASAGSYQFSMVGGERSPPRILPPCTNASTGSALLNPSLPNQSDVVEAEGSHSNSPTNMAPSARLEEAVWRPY
Target sequence (Q13951 whole entry, looked up): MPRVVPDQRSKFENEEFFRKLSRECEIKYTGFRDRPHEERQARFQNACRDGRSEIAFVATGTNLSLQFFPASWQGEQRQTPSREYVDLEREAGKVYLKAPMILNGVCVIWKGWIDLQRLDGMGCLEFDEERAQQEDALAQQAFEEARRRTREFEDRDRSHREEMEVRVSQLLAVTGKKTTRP
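CBF-beta (His) and RUNX1 (biotin), 30 nM each; 20 min preassociation; + compound, 15 min; + beads 50 ng each (Ni, streptavidin), 90 min; RT; AlphaScreen read.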
Starred values were filed as active, the others as inactive; u = inconclusive; x = not tested or not shown; [ ] = remark or other dose. Most compounds without a hit are left out; they make up all but 1.1% or so of the library. Unless noted, calls come from the whole dose curve; as a rule, active = well fitted curve in the direction sought with a large enough effect; inconclusive = small, poorly fitted or top-dose-only effect, or another doubt; inactive = no such curve, though single readings can be large; an effect the other way counts as inactive or inconclusive.

SMILES	HTT aggregate	LMNA splice mod	HTT ATP protect	MBNL1 CUG block	NPSR antag	CBFb-RUNX1 inh
COc1ccc(CC[N@+]2(C)COc3cc4oc(=O)cc(C)c4cc3C2)cc1OC	x	x	-12%[10 µM]	x	x	x
O=C(O)c1cc(=O)[nH]c(=S)[nH]1	x	x	-4%[10 µM]	x	x	x
O=C(CN1CCOCC1)Nc1nc(-c2ccc3c(c2)CCN3S(=O)(=O)c2ccccc2)cs1	u	u	-17%[10 µM]	11%	-20%[46.1 µM]	-24%
CCOc1ccc2nc(N(Cc3cccnc3)C(=O)c3ccco3)sc2c1	x	8%[46 µM]	x	x	x	x
Cc1ccc(C(=O)Nc2nc(=O)n(C(=O)c3ccccc3C)s2)cc1	x	22%	18µM*	-27%	-21%[46.1 µM]	-4%
COc1cc(NC(=O)c2cc3nc(C)cc(C)n3n2)c(OC)cc1Cl	x	1%	14µM*	28%	-10%[46.1 µM]	0%
COC(=O)c1cc(C(=O)c2cc(Br)ccc2O)coc1=N	-11%	-5%[46 µM]	-19%	-2%	-15%	3%
O=C(OCC(=O)N1CCCCCC1)c1ccc(Cl)c(S(=O)(=O)N2CCCC2)c1	18%	-8%[46 µM]	-24%	-2%	-12%	-16%
COCCNC(=O)C(c1cccs1)N(C(=O)Cn1nnc2ccccc21)c1cccc(C)c1 (configuration not stated)	-5%	9%	-1%[10 µM]	1%	-23%[46.1 µM]	4%
O=[N+]([O-])c1ccc(O)c(Nc2ncnc3ccccc23)c1	10%[9.22 µM]	x	-11%[10 µM]	u	12%	3%
O=C(NNC(=O)c1cccs1)c1ccco1	-15%[9.22 µM]	-7%[46 µM]	4%[10 µM]	11%	-23%	4%
CCOc1ccc(N(CC(=O)Nc2cccc(F)c2)S(=O)(=O)c2c(C)noc2C)cc1	u	5%	-29%	1%	-26%[46.1 µM]	5%
O=C1[C@@H]2C=CC=CC2=NC(=S)N1CCN1CCC(=C(c2ccc(F)cc2)c2ccc(F)cc2)CC1	x	x	23%[1.9 µM]	x	x	x
CCOc1cc(CNc2ccc(N(C)C)cc2)cc(Br)c1OCC(=O)NC(C)(C)C	-19%	u	15%[10 µM]	u	10µM*	-18%
COC(=O)C(Cc1ccccc1)NS(=O)(=O)c1cc(Br)ccc1Br (configuration not stated)	x	x	x	x	x	4%
O=C(/C=C\c1ccc(O)c(O)c1)OCCc1ccccc1	x	x	-47%[1.9 µM]	x	x	x
Brc1cc2c(cc1Br)OCCOCCOCCOCCO2	-7%	x	-35%	x	-7%	u
CC(Oc1ccc(Cl)cc1Cl)c1nc(-c2ccc(NC(=O)c3cccnc3)cc2)no1 (configuration not stated)	7.9µM*	-2%	-41%	-2%	u	5%
CC(=O)c1cccc(NC(=O)Nc2ccc(C(=O)N3CCOCC3)cc2)c1	10µM*	-8%	-9%[10 µM]	-5%	-8%[46.1 µM]	-13%
CCOc1cc(-c2nc(-c3ccccc3)c(-c3cc([N+](=O)[O-])ccc3C)[nH]2)ccc1O	u	u	-87%	-8%	u	u
COc1ccc(Oc2nc3c(c(=O)n(C)c(=O)n3C)n2Cc2cccc(OC)c2)cc1	-8%	-3%	-6%	26%	-19%[46.1 µM]	5%
CC1(c2ccccc2)CC(C)(C)N2C(=O)/C(=C3\SC(=S)NC3=O)c3cccc1c32 (configuration not stated)	-3%	-11%	4%[10 µM]	u	5µM*	-23%
O=c1[nH]n2c(=O)c3c([nH]c2c1N=Nc1cccc(Cl)c1)CCCC3	u	u	-8%[1.9 µM]	-8%	10µM*	7%
Cc1ccc(CSc2nnc(CC(=O)Nc3ccc(C)cc3)n2C)cc1	24%	1%[0.0737 µM]	-7%	-6%	-5%[46.1 µM]	1%
CC(C(=O)NCCC1=CCCCC1)N1C(=O)c2ccccc2C1=O (configuration not stated)	5.6µM*	-11%	-61%[10 µM]	9%	-8%[46.1 µM]	1%
SMILES	HTT aggregate	LMNA splice mod	HTT ATP protect	MBNL1 CUG block	NPSR antag	CBFb-RUNX1 inh
CCCCCCCCCCCCCCCCn1cc[n+](Cc2ccccc2)c1C	x	x	x	x	x	26%
Cc1c(/C=N/NC(=O)c2cccnc2)c2ccccc2n1Cc1ccccc1	10µM*	u	5%[10 µM]	3%	7%	-4%
CCN(C(=O)c1cnc(N2CCOCC2)c2ccccc12)c1cc(C)ccc1C	x	6%[46 µM]	x	x	x	x
CC(C)c1ccc(N2C=Nc3ccc(C(C)C)cc3C2)cc1	32%[9.22 µM]	x	0%[10 µM]	-3%	7.9µM*	6%
CCc1ccc(C(=O)CSC2=C(C#N)C(c3ccco3)C(C(C)=O)=C(C)N2)cc1 (configuration not stated)	6%	3%	-23%	u	u	3%
O=C(C#Cc1cccc([N+](=O)[O-])c1)c1ccccc1	u	-4%	-114%	3%	3.2µM*	-9%
Cc1c(C(=O)N2CCC(C)CC2)sc2ncnc(N(C)c3ccccc3)c12	20µM*	-14%	-19%[10 µM]	78%	-9%[46.1 µM]	7%
C/C(CC(C)(C)C1CCCCC1)=N\NC(N)=S	-18%[9.22 µM]	u	-97%	-7%	3.2µM*	-1%
C/C(=N\NC(=O)c1ccc(CN2CCc3ccccc3C2)cc1)c1ccccc1O	10µM*	x	-171%	3%	6%	-13%
Cc1sc(NC(=O)CN2CCOCC2)nc1-c1ccc2c(c1)CCN2S(=O)(=O)c1ccccc1	7.1µM*	u	-17%	7%	-17%[46.1 µM]	-20%
C/C(O)=C1\C(=O)[C@@H]2[C@H]3c4c[nH]c5cccc(c45)C[C@H]3C(C)(C)N2C1=O	x	x	-117%	x	x	-21%
C=C1C(=O)C=C2CN(C(=O)c3ccccc3)[C@@](Cc3ccc(F)cc3)(C(=O)OC)[C@@H]12	5µM*	u	-111%	-14%	1.6µM*	5%[2.36 µM]
O=C(CSc1c(Cl)cccc1Cl)N1CCC(c2nc3ccccc3s2)CC1	11µM*	u	-53%	-13%	-21%[46.1 µM]	-1%
COc1cc2c(C#N)c(N3CCN(c4ccccc4OC)CC3)nc(N)c2c(N)n1	11µM*	u	13%[10 µM]	7%	0%[46.1 µM]	u
COc1cc2oc(=O)cc(-c3ccc(-c4sccc4C=O)cc3)c2c(OC)c1OC	x	x	-37%	x	x	-4%
COc1cc(/C=C2\SC(=O)NC2=O)ccc1Oc1ccc([N+](=O)[O-])cn1	-14%[9.22 µM]	x	-10%[10 µM]	u	-58%	-1%
O=S(=O)(Nc1cccc2cccnc12)c1ccc(Br)s1	x	x	x	x	x	6%
Cc1nc(NC(=S)Nc2ccccc2)sc1C	6%	u	-48%	22%	1.3µM*	-2%
Cc1ccc(NC(=O)CSc2nnc(-c3ccccn3)n2C)cc1	2.8µM*	8%	-16%	1%	-10%[46.1 µM]	-3%
CCCc1cc2c(c(=O)o1)C(O)C1OC1C2=O (configuration not stated)	x	x	-62%[10 µM]	x	x	3%[13.1 µM]

Assay outcomes: PubChem BioAssay, National Center for Advancing Translational Sciences (NCATS)
